HepG2 tox-1 = HepG2 cytotoxicity, counter-screen for TGF-b inhibitors; HepG2 CAGA-GFP viability, ATP luminescence, 18 h; Potency, µM (top dose mostly 46.1 µM), hits mostly cytotoxic; 410,000 tested, 0.76% active
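CellTiter-Glo luminescence gave cytotoxicity after 18 hours at 37 degrees C. The cells were HepG2 CAGA-GFP in 1% FBS DMEM, stimulated with 500 pg/mL TGF-beta after compound addition. %Activity was normalised to no-cell wells (complete cell-killing) and DMSO (no toxicity), and curves were fitted and classified.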
Giardia killer = Giardia lamblia killing; Giardia lamblia trophozoite viability; activity change, % at 7.66 µM, hits read low; 340,000 tested, 0.15% active; AID 540267; in the data active = activity change below about -80%; inconclusive = between about -30% and that limit;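 note: parasites exposed to compound for two days anaerobically before the ATP read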
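Trophozoite viability was measured as ATP-dependent luminescence, read 15-30 min after reagent addition. Before that, parasites at 100 cells/well were exposed to compounds for 48 h, anaerobically, at 37 deg C.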
TGFb inhibitor = blocks TGF-b signaling. HepG2 CAGA-GFP TGF-b/SMAD3 reporter, GFP fluorescence, 18 h; TGF-beta stimulated, 500 pg/mL final. 410,000 tested, 1.2% active. AID 588855. Potency, µM (highest dose often 46.1 µM), usual class: inhibitors; note: nearly all actives have a fitted effect of over 65% in size
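TGF-beta reporter screen: HEPG2 CAGA-GFP, 1% FBS, 500 pg/mL TGF-beta final, 18 h; per-cell GFP summed per well; curves fitted and categorized by class.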
S2 tox = viability counter-screen for ATXN expression inhibitors; S2 cells (HEK-293 line with an ATXN2-luciferase reporter) viability, CellTiter-Fluor protease fluorescence, 24 h; Potency, µM (highest dose often 56.7 µM), hits mostly cytotoxic; 400,000 tested, 0.49% active; AID 651635; note: nearly all actives have a fitted effect of over 40% in size
uPA surface inh = blocks generation of uPA at the cell surface | cell surface uPA generation assay, qHTS | Potency, µM (doses to about 38.3 µM), most hits filed as inhibitors | 330,000 tested, 0.31% active; active = well fitted inhibition curve with a large enough effect; inconclusive = small, poorly fitted or top-dose-only effect; inactive = no such curve, though single readings can be large or run the other way; tested in mouse RAW 264.7 cells; note: nearly all actives have a fitted effect of over 55% in size
ATXN2 expr inh = inhibitors of ATXN2 expression | HEK-293 ATXN2-luciferase reporter, luminescence, 24 h | Potency, µM (highest dose often 57 µM), most hits filed as inhibitors | 360,000 tested, 0.72% active | AID 1745845; note: nearly all actives have a fitted effect of over 55% in size
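ATXN2-luciferase reporter cells (luciferase flanked by upstream and downstream ATXN2 gene portions) were treated 24 h at 37 °C with compounds at up to 57 uM. SteadyGlo luminescence gave expression; GF-AFC fluorescence gave viability.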
TGFb CAGA inh = TGF-b pathway inhibition, cherry-pick retest | shares compounds with TGFb inhibitor | Potency, µM (top dose mostly 46.1 µM), most hits filed as inhibitors | 1,600 tested, 63% active | HepG2 CAGA-GFP TGF-b reporter, GFP fluorescence, 18 h; cells stimulated with TGF-beta, 500 pg/mL; note: nearly all actives have a fitted effect of over 65% in size
HepG2 tox-2 = counter-screen for TGF-b inhibitors: cytotoxicity in HepG2 cells | shares compounds with TGFb inhibitor | HepG2 CAGA-GFP viability, ATP luminescence, 18 h; cells stimulated with TGF-beta, 500 pg/mL | Potency, µM (top dose mostly 46.1 µM), hits mostly inhibitors | 1,600 tested, 27% active | AID 720535; note: nearly all actives have a fitted effect of over 70% in size
TGFb CCL64 inh = TGF-b inhibition, CCL64 orthogonal assay; shares compounds with TGFb inhibitor; CCL64 CAGA-GFP reporter, TGF-b stimulated, GFP fluorescence, 18 h; Potency, µM (highest dose often 46.1 µM), hits mostly inhibitors; 1,600 tested, 41% active; note: nearly all actives have a fitted effect of over 65% in size
TGFb COP inh = TGF-b inhibition validated with COP promoter | shares compounds with TGFb inhibitor | HepG2 COP-GFP TGF-b reporter, GFP fluorescence, 18 h; cells stimulated by added recombinant TGF-beta | Potency, µM (series often up to 46.1 µM), actives largely listed as inhibitors | 1,600 tested, 3% active | AID 720537; note: nearly all actives have a fitted effect of over 70% in size
A number is an active result; 0 = inactive; ? = inconclusive; - = no result shown. Most compounds without a hit are left out; they make up all but 2.6% or so of the library. Unless noted, calls come from the whole dose curve; as a rule, active = well fitted curve in the direction sought with a large enough effect; inconclusive = small, poorly fitted or top-dose-only effect, or another doubt; inactive = no such curve, though single readings can be large; an effect the other way counts as inactive or inconclusive.

SMILES | HepG2 tox-1 | Giardia killer | TGFb inhibitor | S2 tox | uPA surface inh | ATXN2 expr inh | TGFb CAGA inh | HepG2 tox-2 | TGFb CCL64 inh | TGFb COP inh
O=S(=O)(O)C(F)(F)C(F)(F)C(F)(F)C(F)(F)C(F)(F)C(F)(F)C(F)(F)C(F)(F)F | - | - | - | ? | - | 0 | - | - | - | -
COc1ccc(-n2nnnc2C(c2ccccc2OC(F)(F)F)N2CCC(n3c(=O)[nH]c4ccccc43)CC2)cc1 (stereo not given) | 0 | - | 11µM | ? | - | ? | 5.8µM | ? | ? | 0
CCCCn1c(N)c(C(=O)NCc2cccs2)c2nc3ccccc3nc21 | 0 | 0 | 10µM | 0 | - | 0 | ? | 0 | ? | 0
C1CN2CCC1CC2 | - | - | - | 0 | - | 0 | - | - | - | -
CC(C)NC(=O)Cn1cc(C(=O)c2ccccc2)c2ccccc21 | 0 | 0 | 0 | 0 | 0 | - | - | - | - | -
CCOC(=O)[C@]12Cc3ccccc3[C@H]1N(CCC(=O)OC)C(=O)c1ccccc12 | - | - | - | ? | - | 0 | - | - | - | -
CC(=O)OC1(C)CC(C)C(=O)C(C(O)CC2CC(=O)NC(=O)C2)C1 (stereo not given) | 0 | ? | 0 | ? | ? | 0.03µM | 0.052µM | 0.13µM | 0.021µM | 0
Cc1[nH]c2ccc(OC(F)(F)F)cc2c1CCNCc1ccc(Cl)cc1 | 11µM | 0 | 10µM | ? | 0 | 20µM | ? | ? | ? | ?
CC(=NCCc1c[nH]c2ccccc12)c1c(O)n(Cc2ccccc2)c(=O)[nH]c1=O | 0 | 0 | 11µM | 0 | 0 | ? | 21µM | 0 | ? | 0
CCc1ccc(CNC(=O)c2ccc3c(c2)N=C(C)c2cc(C)ccc2S3)cc1 | 0 | - | ? | ? | - | 0 | - | - | - | -
CC1=CC2OC3CC4OC(=O)C=CC=CC(C(C)O)OCC(O)C(C)CC(=O)OCC2(CC1O)C4(C)C31CO1 (stereo not given) | 0 | ? | 0 | ? | 0 | 0 | 0.041µM | - | 0.029µM | 0
CC[C@H]1CN2CCc3cc(OC)c(OC)cc3C2C[C@@H]1C[C@H]1NCCc2cc(OC)c(OC)cc21 (stereo not given in full) | 0 | 0 | 0 | ? | 0 | 0 | 0.052µM | 2.9µM | 0.073µM | 0
CCCCn1c(=O)c(C(=O)Nc2ccccc2C)c(O)c2ccccc21 | 0 | 0 | 0 | 0 | 0 | 0 | - | - | - | -
CC(=O)Nc1cc(-c2ccc(C(=O)NC3CC3)cc2)cn2c(-c3ccc(F)c(Cl)c3)cnc12 | 0 | - | ? | 0 | - | 0 | - | - | - | -
NC(=Nc1ccccc1)Nc1ccccc1 | 0 | 0 | 8.9µM | ? | 0 | 0 | 9.2µM | ? | ? | 0
COc1ccc2cc1Oc1ccc(cc1)CC1c3c(cc(OC)c4c3Oc3cc5c(cc3O4)CCNC5C2)CCN1C (stereo not given) | 0 | ? | 10µM | 8.4µM | ? | 11µM | - | - | - | -
Cc1[nH]nc2ccc(-c3cncc(OC[C@@H](N)Cc4c[nH]c5ccccc45)c3)cc12 | 0 | 0 | 1µM | - | ? | 2.2µM | 1.6µM | 1.3µM | 0 | 0
CC1=C(N2CC2)C(=O)C(CO)=C(N2CC2)C1=O | 0 | ? | 0.32µM | 2.7µM | 0 | 0.12µM | 0.1µM | 0.21µM | 0 | 0
CCOC(=O)c1c(C)n(Cc2ccccc2)c2ccc(OCC(O)Cn3nc(C)cc3C)cc12 (stereo not given) | 0 | 0 | 14µM | ? | 0 | 0 | 21µM | ? | 15µM | 0
CCN(CC)C(=O)[C@@H]1C=C2c3cccc4[nH]cc(c34)C[C@H]2N(C)C1 | - | - | - | ? | - | 0 | - | - | - | -
C[C@@H]1CN([C@@H](C)CO)C(=O)CCCn2nncc2CO[C@@H]1CN(C)C(=O)Nc1ccc(N2CCCCC2)cc1 | 0 | - | 0 | 0 | - | 0 | - | - | - | -
NC(=O)CC(NC(=O)c1ccc(Br)cc1)c1ccc(N2CCC(Cc3ccccc3)CC2)c([N+](=O)[O-])c1 (stereo not given) | 0 | 0 | 10µM | 0 | ? | 0 | ? | 21µM | ? | 0
O=C1c2ccccc2C(=O)c2ccccc21 | - | - | - | 0 | - | 0 | - | - | - | -
CCO[C@H]1OC(C(=O)N2CCN(Cc3ccc4c(c3)OCO4)CC2)=C[C@@H](c2ccc(Br)cc2)[C@@H]1CCCO | 0 | 0 | ? | ? | ? | ? | - | - | - | -
c1ccc2c(CN3CCCCCCC3)c[nH]c2c1 | 0 | 0 | ? | ? | 0 | 0 | 21µM | 23µM | 8.2µM | 0
SMILES | HepG2 tox-1 | Giardia killer | TGFb inhibitor | S2 tox | uPA surface inh | ATXN2 expr inh | TGFb CAGA inh | HepG2 tox-2 | TGFb CCL64 inh | TGFb COP inh
CCCNC(=O)C(Cc1ccc(C(F)(F)P(=O)(OCC)OCC)cc1)NC(=O)c1ccc(C#N)cc1 (stereo not given) | 0 | 0 | 0 | 0 | 0 | 0 | - | - | - | -
COc1ccc(C(=O)N/N=C/C23CC[C@@H](O)CC2(O)CC[C@@H]2[C@@H]3CCC3(C)C(C4=CC(=O)OC4)CCC23O)cc1 (stereo not given in full) | 0 | 0 | 0 | 0 | 0 | - | - | - | - | -
C[N+](C)(C)CCOC(=O)C(O)(c1ccccc1)c1ccccc1 | - | - | - | 0 | - | 0 | - | - | - | -
CCCc1nc2ccc(Br)cc2c(=O)n1-c1ccc([N+](=O)[O-])c(C(F)(F)F)c1 | 0 | 0 | 7.1µM | 0 | 0 | 0 | ? | 0 | ? | 0
CCc1ccc(-n2c(=O)c3sc4ccccc4c3n(CC(=O)NC3CCCC3)c2=O)cc1 | 0 | - | 0 | ? | - | 0 | - | - | - | -
c1ccc2c(c1)[IH]c1ccccc1-2 | 0 | -98.4 | 4.47µM | ? | ? | 7.94µM | - | - | - | -
COc1ccc(-n2nnnc2C(CCc2ccccc2)N2CCC(n3c(=O)[nH]c4ccccc43)CC2)cc1 (stereo not given) | 0 | - | 11µM | 10µM | - | ? | ? | 0 | ? | 0
CCOC(=O)[C@]12Cc3cc(OC)ccc3[C@H]1N(Cc1ccccc1)C(=O)c1ccccc12 | 0 | 0 | ? | ? | 0 | ? | - | - | - | -

Bioassay records: PubChem BioAssay, National Center for Advancing Translational Sciences (NCATS)
